High-throughput results deposited in PubChem BioAssay by National Center for Advancing Translational Sciences (NCATS).
MCF10A rereplic: DNA re-replication induction in MCF 10a cells | Potency, µM (highest dose often 46.1 µM), for the others: at the top dose activity, positive = re-replication, usual class: activators | MCF 10A DNA re-replication, Hoechst nuclear intensity, 48 h | 2.9% of 350,000 active | AID 624296; note: % of control where 0% means no effect; nearly all actives have a fitted effect of over 50% in size
SW480 rerep: inducers of DNA re-replication in SW480 colon cancer cells; AID 624297; 1.8% of 340,000 active; SW480 DNA re-replication, Hoechst DNA content imaging, 48 h; Potency, µM (highest dose often 46.1 µM), without a hit: at the top dose re-replication activation, usual class: activators; note: % of control where 0% means no effect; nearly all actives have a fitted effect of over 55% in size
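Hoechst fluorescence of nuclei (405 nm excitation, 500-530 nm emission) measured by plate-scanning imager after 48 hr compound exposure at 37 C; re-replication scored as increased number of nuclei with elevated intensity.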
VP16 counter: counter-screen for ROR gamma inhibitors: Gal4-VP16 reporter; AID 2546; Drosophila S2 Gal4-VP16 UAS-luciferase, luminescence, 20 h; 3.5% of 310,000 active; Potency, µM (titrated, usually from 53.6 µM), inactives show top-dose activity, negative = inhibition, hits mostly inhibitors;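 note: Gal4-VP16 expression switched on by copper sulfate through the metallothionein promoter; % is set by controls: 0 for no effect and ±100 for the full control effect; nearly all actives have a fitted effect of over 50% in size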
KB-3-1 tox: kills parental KB-3-1 adenocarcinoma cells. KB-3-1 viability, CellTiter-Glo ATP luminescence, 72 h. Potency, µM (top dose mostly 46.1 µM), hits mostly cytotoxic. 1.4% of 400,000 active; note: % is set by controls: 0 for no effect and ±100 for the full control effect; nearly all actives have a fitted effect of over 60% in size
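Luminescent ATP read-out (CellTiter-Glo) measures survival of drug-naive KB-3-1 cells after 72 h compound exposure at 37 °C. Titration series was screened from lowest to highest concentration, with DMSO vehicle plates as background controls.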
KB-V1 MDR tox: kills drug-selected multidrug resistant KB-V1 cells | KB-V1 MDR cells viability, CellTiter-Glo, 72 h | Potency, µM (titrated, usually from 46.1 µM), most hits filed as cytotoxic | 3.4% of 400,000 active; note: % is set by controls: 0 for no effect and ±100 for the full control effect; nearly all actives have a fitted effect of over 60% in size
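In this primary screen, KB-V1 cells overexpressing P-gp are incubated with library compounds (lowest to highest concentration) for 72 h at 37 degrees C before a luminescent ATP viability read.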
RORg inh: ROR gamma (mouse) transcription inhibition | Drosophila S2 Gal4-RORgamma UAS-luciferase reporter, 20 h | P51450 | Potency, µM (series often up to 53.6 µM), without a hit: at the highest dose activity change, negative = inhibition, hits mostly inhibitors | 5.4% of 310,000 active; note: % is set by controls: 0 for no effect and ±100 for the full control effect; nearly all actives have a fitted effect of over 60% in size
Target sequence (P51450 whole entry, looked up, the tested form may be a part): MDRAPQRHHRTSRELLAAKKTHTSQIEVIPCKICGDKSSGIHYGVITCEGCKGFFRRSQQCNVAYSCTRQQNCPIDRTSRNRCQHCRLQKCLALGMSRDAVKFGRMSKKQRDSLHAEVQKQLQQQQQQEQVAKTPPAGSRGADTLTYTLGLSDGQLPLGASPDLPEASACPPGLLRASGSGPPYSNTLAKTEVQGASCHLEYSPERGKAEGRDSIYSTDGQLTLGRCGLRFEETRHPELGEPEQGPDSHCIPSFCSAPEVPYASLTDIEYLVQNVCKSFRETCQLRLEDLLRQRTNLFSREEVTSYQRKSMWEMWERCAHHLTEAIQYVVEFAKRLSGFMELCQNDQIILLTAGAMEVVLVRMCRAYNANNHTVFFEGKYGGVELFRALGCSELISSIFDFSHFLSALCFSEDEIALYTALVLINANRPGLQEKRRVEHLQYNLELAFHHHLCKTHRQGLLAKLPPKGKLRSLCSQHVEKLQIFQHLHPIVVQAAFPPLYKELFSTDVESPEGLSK
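Drosophila S2 cells stably expressing Gal4-DBD/mouse RORγ fusion under metallothionein promoter plus UAS-luciferase; compound 1 h, then 700 uM CuSO4 induction for 20 h at ambient temperature; inhibition read as reduced luminescence.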
* marks the source's active call; other numbers are inactive results; i = inactive; ? = inconclusive; · = no result shown; [ ] = another dose, or the depositor's remark. Shown are actives, neighbours in structure and some others; about 10% of the full set was active somewhere. Calls come from the whole dose curve; as a rule, active = well fitted curve in the direction sought with a large enough effect; inconclusive = small, poorly fitted or top-dose-only effect, or another doubt; inactive = no such curve, though single readings can be large; an effect the other way counts as inactive or inconclusive. Potency is the fitted concentration of half-maximal effect.

SMILES	MCF10A rereplic	SW480 rerep	VP16 counter	KB-3-1 tox	KB-V1 MDR tox	RORg inh
COc1ccc(-c2nc(C)c(CCNS(=O)(=O)c3cc(Cl)ccc3Cl)s2)cc1	·	·	·	15µM*	21µM*	·
CCc1ccc2[nH]c(=O)c(CN(CCN(CC)CC)C(=S)NCc3ccco3)cc2c1	6%	-31%	?	23µM*	?	-36%
COC(=O)C1=C(C)NC(C)=C(C(=O)OC(C)(C)CN(C)CCC(c2ccccc2)c2ccccc2)C1c1cccc([N+](=O)[O-])c1 (stereo unspecified)	15%	12µM*	?	·	·	?
Cn1ccnc1SCC(=O)Nc1cc(Cl)ccc1Cl	·	·	·	i	i	·
COC(=O)c1ccc(SCC(=O)N2CCC(C)CC2)c([N+](=O)[O-])c1	4%	-31%	17%	i	15µM*	19%
COC(=O)c1cccc(S(=O)(=O)N2CCC(c3nc4ccccc4o3)CC2)c1	13%	-8%	2%	i	i	22%
O=Cc1ccnc2ccccc12	·	·	·	i	i	·
C#CCn1c(S(=O)(=O)Cc2ccc(C)cc2)nc(-c2ccccc2)c1-c1ccccc1	27%	?	-7%	6.5µM*	6.5µM*	-11%
COC(=O)COc1cccc2c(=O)n(CC(=O)N3CCCCC3)ccc12	-3%	0%	-6%	i	i	15%
CCCOc1ccc(Cn2c(=O)oc3ccc(C)cc32)cc1OC	-4%	-2%	18%	i	12µM*	-34%
COc1ccccc1CNC(=O)Cn1c(=O)ccc2cc(S(=O)(=O)N3CCC(C)CC3)ccc21	·	·	·	i	i	·
Cc1ccc2oc(-c3ccccc3)c(C(=O)O)c(=O)c2c1	?	13%	11µM*	i	i	7.1µM*
CSc1ncccc1C(=O)Nc1nccs1	0%	-2%	-16%	i	i	10µM*
O=C(NCc1ccccn1)C1(C(F)(F)F)CC(CCCO)CCCO1 (stereo unspecified)	·	·	1%	·	·	8%
COc1ccc2nc(N/C(N)=N/C(=S)Nc3c(C)cccc3C)nc(C)c2c1	?	26%	-6%	?	?	16%
Cc1cccc(CNc2cc(-c3cccnc3)ncn2)c1	·	·	-1%	·	·	39%
O=C(Nc1c2c(nn1-c1ccc(F)cc1)CS(=O)(=O)C2)C12CC3CC(CC(C3)C1)C2	-3%	2%	-14%	i	23µM*	7%
C/C(Cl)=C\Cn1c(O)c(N=NC(N)=S)c2cc(Br)ccc21	?	?	3.2µM*	?	?	3.2µM*
O=C(O)c1ccccc1-c1ccccc1C(=O)NNc1ccccc1	3%	18µM*	-5%	i	i	0%
Cc1cccc(CCn2c(=O)c3ccccc3n(Cc3ccccc3C)c2=O)c1	·	·	·	i	i	·
CC(C)Oc1ccc(S(=O)(=O)N2CCOCC2)cc1NC(=O)C1=NN(c2ccccc2)C(=O)CC1	?	11%	·	i	?	·
COc1ccc(O[C@H]2C=C[C@@H](c3ccccc3)O[C@H]2COC(=O)CC/C(C)=N\O[C@@H](C)c2cc(-c3c(C)cc(C)cc3C)no2)cc1	·	·	3%[10 µM]	·	·	14%[10 µM]
FC(F)(F)c1cnc(-n2cc[nH]c2=S)c(Cl)c1	-2%	-5%	-3%	i	i	-42%
COc1cccc(-c2cc(C(=O)Nc3cc(Cl)ccc3O)on2)c1	·	·	·	i	i	·
O=C1Nc2c(c(=O)[nH]c(=O)n2-c2ccccc2)C1(NS(=O)(=O)c1ccc(Cl)cc1)C(F)(F)F (stereo unspecified)	·	·	·	i	i	·
SMILES	MCF10A rereplic	SW480 rerep	VP16 counter	KB-3-1 tox	KB-V1 MDR tox	RORg inh
CCOC(=O)[C@@H](N)CS	-3%	-3%	-4%	·	·	3%[10 µM]
COc1cc2c(c(OC)c1OC)-c1ccc(SC)c(=O)cc1C(NC=O)CC2 (stereo unspecified)	?	?	·	0.0065µM*	0.29µM*	·
CC1CCN(c2nc3ccccc3nc2SCC(=O)Nc2ccccc2C(C)C)CC1	·	·	·	i	i	·
Cc1ccccc1C(=O)NCCSc1ccccc1	5%	-10%	1%	i	i	?
CCOc1ccc(C(=O)NCCn2cc(SCC(=O)NCCc3ccc(OC)c(OC)c3)c3ccccc32)cc1	·	·	·	i	i	·
O=C(c1ccco1)N1CCN(C(=O)c2sccc2-c2ccccc2)CC1	12%	12%	-3%	i	12µM*	?
CC1(C(=O)NCc2ccccc2)CN(S(C)(=O)=O)CC(=O)N1Cc1cccs1 (stereo unspecified)	·	·	·	i	i	·
CC(=O)NC1[C@H](O)C[C@@](O)(C(=O)O)O[C@H]1[C@H](O)[C@H](O)CO (stereo partly specified)	-1%	-1%	-1%	·	·	9%
Cc1cc(NC(=O)c2ccc(OCC3CCCO3)cc2)ccc1Br (stereo unspecified)	·	·	·	i	?	·
Cc1ccc(N=Nc2c(=O)[nH]n3c(C)cc(C)nc23)cc1	0%	-3%	-8%	i	i	?
CC(=O)c1ccc(NC(=O)c2ccc3nc(-c4ccco4)c(-c4ccco4)nc3c2)cc1	?	?	9%	i	i	-11%
Cc1cccc(OCCn2c(=S)[nH]c3ccccc32)c1	4%	-2%	1.6µM*	i	i	1.3µM*
C/C(=N\NC(=S)NC1CCCCC1)c1cccc(C(F)(F)F)c1	?	1%	2.5µM*	i	i	?
COCCCn1c(=O)c2ccccc2n2c(=S)[nH]nc12	4%	-8%	-18%	i	i	?
CCN(CC(=O)Nc1sc2c(c1C#N)CCCC2)Cc1nc2ccccc2c(=O)[nH]1	3%	-1%	?	i	?	5.6µM*
CC1=C(C(=O)Nc2ccccc2Cl)C(c2cccc(O)c2)n2ncnc2N1 (stereo unspecified)	·	·	·	i	i	·
O=C(CNc1ccc(Br)cc1)c1ccc(O)cc1	?	18%	?	i	i	-2%
CCc1nc2ccc(C(=O)NC(C)(C)C)cn2c1N(CC)Cc1cccc(Br)c1	·	·	·	?	21µM*	·
CN1CCCN(C(=O)c2ccc(Br)cc2)CC1	0%	-2%	4%	i	i	?
Cc1ccc(F)c(NC(=S)Nc2cccc3ccccc23)c1	·	·	?	·	·	11µM*
COc1ccccc1N(CC(=O)Nc1ccc2c(c1)OCO2)S(=O)(=O)c1ccc(C)cc1	·	·	·	i	i	·
COc1ccc(Oc2c(C=O)c3ccccc3n2C)cc1	7%	14%	-1%	i	i	15%
